Out of some 360,000 compounds screened, about 9,100 (2.5%) were called active. Another 4% or so got no clear call; they are omitted. No stated cut-off is given here; in the data, active means max response below about -50%; inconclusive means no clear call, values can overlap the other calls; inactive means above that. Only a selection was taken, and actives are over-represented in it overall.

Among the data in PubChem BioAssay AID652054 (National Center for Advancing Translational Sciences (NCATS), 2013) are max response, negative = inhibition values, retold here.
On the % scale 0 is the no-effect control and ±100 the full control effect.

Sequence of D(3) dopamine receptor (Homo sapiens) (P35462 whole entry, looked up): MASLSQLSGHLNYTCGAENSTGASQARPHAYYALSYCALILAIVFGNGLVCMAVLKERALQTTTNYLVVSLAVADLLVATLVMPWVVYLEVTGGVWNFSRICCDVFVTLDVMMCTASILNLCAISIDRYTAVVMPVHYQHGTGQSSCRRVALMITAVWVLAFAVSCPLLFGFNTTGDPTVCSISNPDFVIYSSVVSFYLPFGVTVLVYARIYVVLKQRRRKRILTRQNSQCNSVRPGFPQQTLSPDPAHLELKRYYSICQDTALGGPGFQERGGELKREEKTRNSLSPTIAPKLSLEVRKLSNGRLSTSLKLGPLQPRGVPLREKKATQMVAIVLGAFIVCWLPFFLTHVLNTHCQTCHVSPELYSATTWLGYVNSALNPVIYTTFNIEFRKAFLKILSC

The assay concerns the target D(3) dopamine receptor (Homo sapiens) (UniProt P35462). The assay can be described thus: qHTS of D3 Dopamine Receptor Antagonist: qHTS. The conditions noted are these: D3R cells, DiscoveRx beta-arrestin luminescence, antagonist mode; hits give low values. The text has this:
D3 DARs represent a very important target for the treatment of several neuropsychiatric disorders. Indeed, one of the most promising therapeutic applications for the D3 DAR is in the area of addiction and related disorders. […] These findings have been observed with a number of addictive substances including cocaine, amphetamine, nicotine, and alcohol. […] Antagonism of the D3 DAR may also be therapeutic in the treatment of schizophrenia or psychosis. […] Since the D3 DAR is expressed in areas of the CNS associated with the control of mood and emotion, it has been hypothesized that selective antagonism of the D3 DAR may be effective in treating psychosis without inducing the motor side effects typically seen with D2 DAR antagonists.
This part of the project aims to discover novel antagonist.
NIH Chemical Genomics Center [NCGC]
NIH Molecular Libraries Probe Centers Network [MLPCN]
Assay Submitter (PI): David Sibley, NINDS
Freshly passaged cells are plated in 1536 well white, solid bottom plates at a density of 1500 cells/well in 3microl of complete media. After an overnight incubation at 37 degrees C in 5% CO2, cells are loaded with 23nl of test compound from the compound library (as well as dopamine controls) using a 1536 pintool and incubated at 37 degrees C for 90 minutes. Two microliters of DiscoveRx reagent is then added to all cells, and they are incubated for an additional 30 - 60 minutes at room temperature. Following incubation, luminescence is measured on a ViewLux CCD-based luminometer reader using a 20 sec exposure time.
A general note: qHTS replaces the single test concentration by a dilution series.
Take `CC(=O)NC(=O)NC(C)Cc1ccccc1` (stereo not drawn): the max response, negative = inhibition is 0% (inactive).

As to `c1cc2c(cc1C1OCC3C(c4ccc5c(c4)OCO5)OCC13)OCO2` (stereo not drawn), the max response, negative = inhibition is 1.57% (inactive). In the case of `CN(C)CCN(CC1CCCN(Cc2ccccc2F)C1)C(=O)Cc1ccc(F)c(F)c1` (stereo not drawn) it was -0.712% (inactive); in that of `O=C1C2CCN(CC2)C1(CO)CO`, 5.89% (inactive). In the case of `CC(C)c1ccc(O)c(CN2CCN(c3ccccc3)CC2)c1` it was -71% (active).

With `c1ccc(N2Cc3ccccc3-n3nncc3C2)nc1`, the max response, negative = inhibition is -20.4% (inactive). The value for `Cc1cc2ccccn2c1C(C[N+](=O)[O-])c1c(F)cccc1Cl` (stereo not drawn) was -52.4% (active); that for `CCN1CC2C3CCC(C)(O3)C2C1` (stereo not drawn) was -7.4% (inactive); that for `Cc1ccc(P(=S)(c2ccc(C)o2)N2CCOCC2)o1` was 14% (inactive). In the case of `CC1CCC(N(C)C2CCN(C)CC2)CC1` (stereo not drawn) it was -17.4% (inactive). On to `CCOc1ccc(CN(CCCl)CCCl)cc1C(=O)OC`, for which the max response, negative = inhibition is -27.4% (inactive). On to `O=C1NCN(c2ccccc2)C12CCN(C(c1cccs1)c1nnnn1C1CCCCC1)CC2` (stereo not drawn), for which the max response, negative = inhibition is -8.63% (inactive). As to `O=C(COC(=O)Cc1ccccc1)Nc1ccc(F)cc1`, the max response, negative = inhibition was 6.49% (inactive). On to `CC(=O)NCC1=C(c2ccc3ccccc3c2)C[C@@H]2CC[C@H]1N2Cc1ccco1`, for which the max response, negative = inhibition is -16.9% (inactive).

For `O=[N+]([O-])c1ccc(C2C3C(c4ccccc4)=NC4(CCCCC4)N32)cc1` (stereo not drawn), the max response, negative = inhibition was 4.9% (inactive).

Regarding `CCOC(=O)[C@]12Cc3cc(OC)ccc3[C@H]1N(C(C)C)C(=O)c1ccccc12`, the max response, negative = inhibition is 0.502% (inactive). With `CC(=O)OC1C2(CC3N4C(=O)C5(CO)SSC4(CC31O)C(=O)N5C)OC(C)C(C)(C)C2=O` (stereo not drawn), the max response, negative = inhibition is -98.1% (active). The value for `Cn1c(O)c(C(=Nc2ccc(F)cc2)c2ccccc2)c(=O)n(C)c1=O` was -8.88% (inactive). In the case of `CC(C)n1c(=O)c(C=Nc2ccc(Br)cc2)c(O)n(Cc2ccco2)c1=O`, the max response, negative = inhibition was -0.258% (inactive). In the case of `Cc1cc(C)cc(NC(=S)NC2CC3CCCC(C2)N3Cc2cccs2)c1` (stereo not drawn) it was -81.8% (active); in that of `C=CCN1C(=O)NC(=O)/C(=C/c2ccc(OCC(=O)Nc3ccc(C)cc3)cc2)C1=O`, -2.43% (inactive); in that of `Cc1cccc(-n2c(C)nc3cc(C(=O)N4CCC5(CC4)OCCO5)ccc32)c1`, -5.12% (inactive). For `CC1(C)Cc2c(C#N)c(N3CCNCC3)nc(-c3ccco3)c2CS1`, the max response, negative = inhibition was -15.4% (inactive). Turning to `COc1ccc(C(=O)C2CN(C)CC2C(=O)c2ccc(OC)cc2)cc1` (stereo not drawn), the max response, negative = inhibition was -1.15% (inactive). With `C[C@]12CCC3C(CC[C@H]4[C@H](O)[C@H](O)CC[C@]34C)C1CC[C@@H]2O` (stereo partly drawn), the max response, negative = inhibition is 2.6% (inactive).

Take `COc1cccc(CN2CCCC(C(=O)c3ccccc3SC)C2)c1O` (stereo not drawn): the max response, negative = inhibition is -25.9% (inactive). Take `Cc1ccc(-n2c(-c3ccc([N+](=O)[O-])cc3)nc3ccccc3c2=O)cc1`: the max response, negative = inhibition was 7.83% (inactive). In the case of `CC(C)Oc1cccc(C(=O)C2CCCN(C3CCOCC3)C2)c1` (stereo not drawn) it was -5.82% (inactive); in that of `COc1c(O)ccc2c1-c1c3c(cc4c1C(C2)N(C)CC4)OCO3` (stereo not drawn), -20.5% (inactive). In the case of `O=C(Cc1ccccc1[N+](=O)[O-])N1CCN(Cc2ccc3c(c2)OCO3)CC1` it was -4.07% (inactive); in that of `Fc1cccc(F)c1CN1CCN(Cc2c(F)cccc2F)CC1`, -59.3% (active); in that of `CN(C)S(=O)(=O)c1cc(C(=O)N2CCC(C(=O)O)(c3ccccc3)CC2)ccc1Cl`, -1.23% (inactive).

As for `O=C(CCN1CCCCC1)NCC(=O)Nc1ccc(Br)cc1C(=O)c1ccccc1`, the max response, negative = inhibition was -29.9% (inactive).
